Assay outcomes: PubChem BioAssay, National Center for Advancing Translational Sciences (NCATS)
PLK1 PBD inh: PLK1 (human) polo-box domain binding inhibition. P53350. Potency, µM, without a hit: max response, negative = inhibition, hits mostly inhibitors. Plk1 PBD binding of FITC phosphopeptide, fluorescence polarization. actives 2.8% (n = 360,000); also: potency is read from the fitted curve at half-maximal effect; series mostly up to about 57 µM; % is scaled to controls: 0 for no effect and ±100 for the full control effect; nearly all actives have a fitted effect of over 65% in size
Target sequence (P53350 whole entry, looked up, the tested form may be a part): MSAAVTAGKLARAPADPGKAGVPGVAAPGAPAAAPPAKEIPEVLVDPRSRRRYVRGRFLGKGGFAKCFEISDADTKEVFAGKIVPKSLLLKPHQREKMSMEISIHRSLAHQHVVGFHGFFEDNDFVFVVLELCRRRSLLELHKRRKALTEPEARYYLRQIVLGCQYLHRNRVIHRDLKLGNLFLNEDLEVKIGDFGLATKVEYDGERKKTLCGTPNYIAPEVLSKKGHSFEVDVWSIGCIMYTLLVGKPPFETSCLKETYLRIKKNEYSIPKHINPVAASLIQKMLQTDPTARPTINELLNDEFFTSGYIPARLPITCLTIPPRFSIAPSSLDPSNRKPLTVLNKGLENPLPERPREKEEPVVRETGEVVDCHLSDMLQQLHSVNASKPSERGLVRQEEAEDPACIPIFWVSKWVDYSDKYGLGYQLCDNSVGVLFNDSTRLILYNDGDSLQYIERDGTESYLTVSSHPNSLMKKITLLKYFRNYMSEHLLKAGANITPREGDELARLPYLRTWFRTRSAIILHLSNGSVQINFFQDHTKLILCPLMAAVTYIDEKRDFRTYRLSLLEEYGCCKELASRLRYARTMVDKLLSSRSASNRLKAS
HP1b chromo inh: HP1-beta chromodomain-methylated histone interaction inhibition | actives 0.56% (n = 390,000) | AlphaScreen HP1-beta / biotin-H3K9me3 peptide binding | Potency, µM (top dose mostly 114 µM), without a hit: top-dose activity change, negative = inhibition, hits mostly inhibitors | P83916; also: potency is read from the fitted curve at half-maximal effect; nearly all actives have a fitted effect of over 70% in size
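AlphaScreen: HP1-beta (50 nM) preformed 30 min with biotin-H3(1-18)K9me3 peptide (50 nM) in PBS pH 7.4, 0.01% Tween-20. Compound added for 30 min at RT, then streptavidin donor/nickel chelate acceptor beads (10 ug/mL) for 30 min.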
JMJD2A Tudor inh: blocks the human JMJD2A Tudor domain | AlphaScreen JMJD2A-Tudor / H3K4me3 peptide binding | Potency, µM (series often up to 114 µM), for inactives: at the highest dose activity change, negative = inhibition, most hits filed as inhibitors | actives 4.4% (n = 390,000); also: potency is read from the fitted curve at half-maximal effect; % is scaled to controls: 0 for no effect and ±100 for the full control effect; nearly all actives have a fitted effect of over 50% in size
BAZ2B block: blocks human BAZ2B; Q9UIF8; AlphaScreen BAZ2B-H3K14Ac peptide displacement; Potency, µM (series often up to 114 µM), for the others: at the top dose activity change, negative = inhibition, actives largely listed as inhibitors; actives 4.4% (n = 360,000); AID 504333; also: potency is read from the fitted curve at half-maximal effect; % is scaled to controls: 0 for no effect and ±100 for the full control effect; nearly all actives have a fitted effect of over 60% in size
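In this displacement format the biotinylated H3(5-23) peptide acetylated at Lys14 serves as ligand at 50 nM, with BAZ2B at 50 nM in PBS pH 7.4 containing 0.01% Tween-20. Donor and acceptor beads are 10 ug/mL final.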
G9a block: inhibitors of human histone lysine methyltransferase G9a; Q96KQ7; G9a H3K9 monomethylation, AlphaScreen, 2 h; Potency, µM (doses to about 102 µM), for inactives: at the highest dose activity, negative = inhibition, usual class: inhibitors; actives 8.8% (n = 350,000); also: potency is read from the fitted curve at half-maximal effect; % is scaled to controls: 0 for no effect and ±100 for the full control effect; nearly all actives have a fitted effect of over 75% in size
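Methyltransferase reactions run at room temperature for 2 h (20 nM enzyme, 500 nM biotin-H3K9 peptide, 20 uM SAM) after a 15 min compound preincubation; product detected by AlphaScreen beads and anti-H3K9me1 antibody.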
PI5P4Ka inh: blocks human PI5P4K alpha kinase activity; P48426; PI5P4Kalpha enzyme, ADP-Glo luminescence, 60 min; active compounds read low; max response, %; actives 1.2% (n = 330,000); AID 652105; active = max response of -50% or lower; inconclusive = between -30% and -50%; inactive = -30% or higher; also: value at the top dose of about 77 µM; % is scaled to controls: 0 for no effect and ±100 for the full control effect
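Reactions run in 0.038 M HEPES pH 7.4, 0.28 mM EGTA, 0.1% CHAPS and 5% DMSO, with PI5P4Kalpha, substrate, compound and 5 microM ATP final, one hour at room temperature. Readout is ADP-Glo luminescence.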
The depositor's hits bear a star; ? = inconclusive; / = no result shown; [ ] = dose if it differs, or a comment. Compounds with a hit are over-represented: about 12% of the library has one in this group of screens. Unless noted, calls follow the shape of the dose curve; as a rule, active = well fitted curve in the direction sought with a large enough effect; inconclusive = small, poorly fitted or top-dose-only effect, or another doubt; inactive = no such curve, though single readings can be large; an effect the other way counts as inactive or inconclusive.

SMILES	PLK1 PBD inh	HP1b chromo inh	JMJD2A Tudor inh	BAZ2B block	G9a block	PI5P4Ka inh
CC1=C(C(=O)Nc2ccc(C)cc2C)C(c2ccccc2)n2ncc(C(=O)Nc3ccccc3)c2N1 (configuration not stated)	/	17%	-15%	-4%	-10%[59 µM]	/
COc1ccc(CN(Cc2cccnc2)S(=O)(=O)c2ccc(-n3cnnn3)c(C)c2)cc1OC	0%	10%	-24%	-37%	16µM*	/
CC(C)(C)c1ccc2c(S(=O)(=O)O)c(C(C)(C)C)ccc2c1	/	/	/	/	3%[12.7 µM]	/
COc1ccc(OC)c(CN2CCCC(CO)C2)c1 (configuration not stated)	-6%	18%	1%	3%	9%[59 µM]	/
CCOC(=O)c1[nH]c2ccccc2c1NC(=O)c1ccc(S(=O)(=O)N(C)C)cc1	-13%	45%	-25%	3%	-22%	-1
CCCCC(=O)Nc1sc(C(=O)N(CC)CC)c(C)c1C(=O)OC	4.7µM*	?	71µM*	-18%	2.2µM*	-22
c1ccc(-c2cncnc2)cc1	-12%	106%	-8%	?	-22%[0.501 µM]	6
O=C(NNc1cccc(Cl)c1)c1cccnc1Oc1ccccc1	1%	36%	5%	-5%	16µM*	-3
COc1ccc(N2CCCC2)c(NC(=O)c2ccc(Br)o2)c1	-3%	?	50µM*	?	8.9µM*	5
Cc1cscc(C)c1=S	-13%	/	/	/	/	-1
Cn1cccc1Cc1nnc(SCC(=O)NCc2ccco2)n1-c1ccc(F)cc1	-2%	-10%	?	?	?	/
Cc1ccc(S(=O)(=O)Nc2cc(=O)[nH]c(SCc3ccccc3Cl)n2)cc1	-9%	5%	56µM*	-36%	-14%[59 µM]	-13
Cc1csc(Nc2cccc3ccccc23)n1	-18%	?	?	50µM*	45µM*	-1
Cc1cc(=S)c2ccccc2[nH]1	?	11%	?	?	2µM*	1
O=C(NCCN1C(=O)S/C(=C\c2ccc(F)cc2)C1=O)C1CCN(S(=O)(=O)c2cccs2)CC1	27µM*	-10%	?	-3%	-4%	-10
CC(=O)c1ccccc1Oc1cc(NN2CCCCC2)c([N+](=O)[O-])cc1[N+](=O)[O-]	-12%	9%	?	32µM*	28µM*	-1
CCOC(=O)CSC1=C(C#N)C(c2ccc(Cl)cc2)CC(=O)N1 (configuration not stated)	-24%	26%	-17%	2%	79µM*	2
O=c1[nH]c(SCc2ccccc2)nc2c1sc1ccccc12	?	56%	-13%[57.1 µM]	-4%	50µM*	3
Cc1cn2c(=O)cc(COc3ccccc3NC(=O)c3ccc(Cl)cc3)nc2s1	/	13%	-21%	0%	3%[59 µM]	/
COc1cccc(-n2c(C)nc3c(cnn3-c3ccc(C)c(C)c3)c2=O)c1	/	27%	-6%	/	2%[59 µM]	/
Cc1cc(NC(=O)C2CC2)ncc1NC(=O)c1ccccn1	27µM*	-10%	-27%	79µM*	?	-13
O=C(O)CC/C(=C\c1ccc(Cl)c([N+](=O)[O-])c1)c1nc2ccccc2s1	-29%	19%	-25%	-39%	-48%	4
CCOC(=O)c1cnc(-n2nc(C)cc2C)nc1Nc1ccc(O)cc1	-2%	31%	-10%	-16%	?	2
Cc1ccc2c(=O)cc(C(=O)Nc3ccc(S(=O)(=O)Nc4onc(C)c4C)cc3)oc2c1C	/	10%	56µM*	-34%	-37%[59 µM]	/
COc1ccc(NC(=O)C(NCC(C)C)c2ccccc2)cc1Cl (configuration not stated)	-7%	16µM*	4.5µM*	40µM*	50µM*	-5
SMILES	PLK1 PBD inh	HP1b chromo inh	JMJD2A Tudor inh	BAZ2B block	G9a block	PI5P4Ka inh
Cc1c(-c2ccccc2)sc(N)c1C(=O)N1CCOCC1	24µM*	?	2%[11.4 µM]	-28%	4µM*	-5
NC(=O)c1c(NC(=O)c2cccnc2Cl)sc2c1CCCC2	-15%	17%	-3%	-5%	18µM*	-6
Cc1nnc(N2CCc3ccccc3C2)[nH]c1=O	30µM*	-5%	19%[11.4 µM]	-2%	9%	-10
Cc1ccc(N=Nc2c(N)nn(-c3ccccc3)c2N)cc1	-2%	?	35µM*	50µM*	-50%[59 µM]	9
COC(=O)c1c(-c2cccc(C)c2)csc1N	-21%	?	?	?	?	1
CCCC[C@@H]1CCCO[C@@](C(=O)NCc2ccccc2)(C(F)(F)F)C1	/	24%	17%	/	/	/
COCC(C)NC(=O)NC(=O)c1ccc(Cl)cc1 (configuration not stated)	-13%	30%	9%	9%	18%[59 µM]	/
COc1ccc(C(=O)NNC(=O)c2cc3cc(OC)ccc3oc2=O)cc1	-7%	62%	17%[57.1 µM]	?	/	1
N#Cc1c(SC(C(=O)O)c2ccccc2)nc2c(c1-c1cccs1)CCCC2 (configuration not stated)	30µM*	6%	-18%	-25%	-33%	-28
Cc1cc(C)cc(NC(=O)Cn2nnc(-c3nc(-c4ccncc4)no3)c2N)c1	/	72%	56µM*	?	-36%[59 µM]	/
O=C(c1cccc(F)c1)N1CCC[C@@]2(CCN(c3ccccn3)C2)C1	/	/	/	/	-6%[12.7 µM]	/
CC(C)n1cc(/C=N/Nc2ccc(Cl)c(C(=O)O)c2)c2ccccc21	/	/	/	45µM*	10µM*	/
O=C1CNC(=O)/C1=C\c1ccc(O)cc1	-19%	37%	-1%	3%	?	-62*
CC(C)(C)OC(=O)NCCCNc1ncnc2ccc(-c3ccc4c(c3)OCO4)cc12	/	/	-25%	/	/	/
CCn1nnc2cc(C(=O)Nc3cc(C)ccc3C)ccc21	/	17%	-13%	1%	0%[59 µM]	/
O=C(Oc1ccccc1F)c1ccc2c(=O)n3c(nc2c1)CCC3	-5%	18%	-12%	-1%	63µM*	-1
CN(C(=O)c1cccc(NC(=O)Cc2cccc([N+](=O)[O-])c2)c1)C1CC1	-6%	30%	-16%	/	/	5
O=C1NC[C@H](CCCCN2C[C@@H](Cc3ccccc3)N(CCC3CCCCC3)C(=O)C2=O)N(CCC2CCCCC2)C1=O	-5%	/	/	/	/	-4
CC(C(=O)Nc1ccc(S(N)(=O)=O)cc1)N1CCc2ccccc21 (configuration not stated)	-7%	-4%	-28%	-36%	79µM*	-3
